# Assay outcomes (PubChem)
# S2 tox – reduces viability in counter-screen for ATXN expression inhibitors; AID 651635; 400,000 tested, 0.49% active; S2 cells (HEK-293 line with an ATXN2-luciferase reporter) viability, CellTiter-Fluor protease fluorescence, 24 h; Potency, µM (titrated, usually from 56.7 µM), actives largely listed as cytotoxic; further: nearly all actives have a fitted effect of over 40% in size
# TGFb inhibitor – inhibitors of TGF-b signaling; HepG2 CAGA-GFP TGF-b/SMAD3 reporter, GFP fluorescence, 18 h; TGF-beta stimulated, 500 pg/mL final; Potency, µM (top dose mostly 46.1 µM), actives largely listed as inhibitors; 410,000 tested, 1.2% active; AID 588855; further: nearly all actives have a fitted effect of over 65% in size
#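 HEPG2 CAGA-GFP cells (1000/well, DMEM with 1% FBS) were pre-incubated 2 h at 37 degrees C, given compound by pin tool, then stimulated with TGF-beta at 500 pg/mL final for 18 h before per-cell GFP fluorescence imaging.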
# uPA generation – blocks generation of uPA at the cell surface. cell surface uPA generation assay, qHTS. Potency, µM (doses to about 38.3 µM), actives largely listed as inhibitors. 330,000 tested, 0.31% active. AID 540303; active means well fitted inhibition curve with a large enough effect; inconclusive means small, poorly fitted or top-dose-only effect; inactive means no such curve, though single readings can be large or run the other way; tested in mouse RAW 264.7 cells; further: nearly all actives have a fitted effect of over 55% in size
# Giardia killer – kills Giardia lamblia; Giardia lamblia trophozoite viability; activity change, % at 7.66 µM, hits read low; 340,000 tested, 0.15% active; AID 540267; in the data active means activity change below about -80%; inconclusive means between about -30% and that limit;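 further: parasites exposed to compound for two days anaerobically before the ATP read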
#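 Anaerobic 48 hrs incubation at 37 deg C of 100 trophozoites/well with test compounds; ATPLite 1-Step luminescence, 15-30 min RT, reports cellular ATP as viability.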
# ATXN2 expr inh – inhibitors of ATXN2 expression; HEK-293 ATXN2-luciferase reporter, luminescence, 24 h; Potency, µM (top dose mostly 57 µM), usual class: inhibitors; 360,000 tested, 0.72% active; further: nearly all actives have a fitted effect of over 55% in size
#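 qHTS (up to 57 uM final) was run with 24 h compound exposure of reporter cells at 37 °C. Each well was multiplexed: SteadyGlo luminescence measured ATXN2-luciferase expression after a fluorogenic Gly-Phe-AFC viability readout (25 uM final).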
# HepG2 tox – kills HepG2 cells in TGF-b inhibitor counter-screen. HepG2 CAGA-GFP viability, ATP luminescence, 18 h. AID 588856. Potency, µM (titrated, usually from 46.1 µM), most hits filed as cytotoxic. 410,000 tested, 0.76% active
#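 HepG2 CAGA-GFP cells (1000/well, DMEM with 1% FBS) received compound, then TGF-beta at 500 pg/mL final, and were incubated 18 hours at 37 degrees C. Viability was read by CellTiter-Glo luminescence. Media-only wells were set as complete cell-killing and DMSO as no toxicity.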
# Hits are given with their value; i = inactive; ? = inconclusive; nt = no result given; ! = not confirmed by another sample. Compounds with a hit are over-represented: about 2.6% of the library has one in this group of screens. Unless noted, the call rests on the fitted dose curve; in most records, active means well fitted curve in the direction sought with a large enough effect; inconclusive means small, poorly fitted or top-dose-only effect, or another doubt; inactive means no such curve, though single readings can be large; an effect the other way counts as inactive or inconclusive.
SMILES,S2 tox,TGFb inhibitor,uPA generation,Giardia killer,ATXN2 expr inh,HepG2 tox
COc1cc(=O)n2c(c1C(=O)N(C)Cc1nonc1C)CCN(CC1CC=CCC1)CC2 (stereo not drawn),i,nt,nt,nt,nt,nt
CCc1cccc(NC(=S)N2CCC(c3ccccc3)C2)c1 (stereo not drawn),i,i,i,i,i,16µM
COc1ccc2[nH]c(C)cc2c1,nt,i,nt,nt,nt,i
CCc1cccc(CC)c1NC(=O)/C(C#N)=C/c1ccccc1C(F)(F)F,nt,13µM,i,i,?,i
Fc1ccccc1/C=C/c1ccc2ccccc2n1,i,i,11.2µM,i,i,i
CCN(CC)c1ccc(C(=O)NNC(=O)CCNC(=O)c2ccccc2)cc1,i,i,i,i,i,i
COC(=O)c1ccc(CC2(C)C(=O)Nc3ccc(-c4cccc(C(F)(F)F)c4)cc32)o1 (stereo not drawn),32µM,?,nt,nt,?,22µM
CC(C)NC(=O)c1cn([C@H]2CC[C@@H](NC(=O)/C=C/c3cccs3)CC2)nn1,i,nt,nt,nt,nt,nt
Cc1cccc(/C=N/Nc2ccc3ccccc3n2)c1,i,?,8.9µM,?,nt,i
O=c1[nH]nc(OCCCc2ccc(Cl)cc2)c(NCc2cccnc2)c1Br,nt,nt,nt,nt,24µM,nt
O=C1c2ccccc2-c2onc3ccc(NCc4ccco4)c1c23,14µM,i,i,i,?,i
Cc1ccc(C)c(NC(=O)c2ccccc2NS(=O)(=O)c2cc([N+](=O)[O-])ccc2C)c1,i,2.51µM,?,i,?,i
O=C(NNC1=NS(=O)(=O)c2ccccc21)c1ccc(Cl)cc1,i,i,3.5µM,?,nt,i
Cc1cn(C2CC3OCC(NC(=O)C(NC(=O)OC(C)(C)C)C(C)OCc4ccccc4)C3O2)c(=O)[nH]c1=O (stereo not drawn),nt,i,nt,i,nt,i
CCN(CC)c1ccc(/C=N/NS(=O)(=O)c2ccc(C)c([N+](=O)[O-])c2)cc1,i,i,i,i,i,i
CC(C)c1ccc(NC(=O)Nc2nc(C(N)c3ccccc3)cs2)cc1 (stereo not drawn),nt,11µM,nt,nt,?,11µM
C=CC(=O)Nc1ccc(Nc2nc(NC3CCC(N(C)C)CC3)nc3c2ncn3C(C)C)cc1 (stereo not drawn),1.78µM,0.631µM,?,i,?,i
Cc1nc(C)n(CC(=O)NCC2Cc3cc(-c4cccc(OC(F)(F)F)c4)ccc3O2)n1 (stereo not drawn),i,nt,nt,nt,nt,nt
Cc1ccc(-c2[nH]c3ccccc3c2C(C[N+](=O)[O-])c2ccco2)cc1 (stereo not drawn),i,?,i,i,i,15.8µM
CN(C)c1cc2c3ccccc3ccc2c2ccccc12,nt,i,nt,nt,nt,i
Cc1cc(N2CCN(C)CC2)nc2ccc(NC(=S)N3CCCCC3)cc12,i,i,i,i,i,i
CCCCN1C(C(=O)c2ccccc2)=C(OC(=O)CC)c2ccccc2S1(=O)=O,?,?,nt,nt,?,i
O=C(N/N=C\c1ccc([N+](=O)[O-])s1)C1COc2ccccc2O1 (stereo not drawn),?,i,?,-85.1,?,i
CNC(=O)[C@H](CC1=CN=C2C=CCC=C12)NC(=O)[C@@H](CC(=O)NO)CC(C)C,nt,nt,nt,nt,0.017µM,nt
CC(C)C[C@H](NC(=O)[C@@H](COC(C)(C)C)NC(=O)[C@H](Cc1ccc(O)cc1)NC(=O)[C@H](CO)NC(=O)[C@H](Cc1c[nH]c2ccccc12)NC(=O)[C@H](Cc1cnc[nH]1)NC(=O)[C@@H]1CCC(=O)N1)C(=O)N[C@@H](CCCN=C(N)N)C(=O)N1CCC[C@H]1C(=O)NNC(N)=O,i,nt,nt,nt,nt,nt
SMILES,S2 tox,TGFb inhibitor,uPA generation,Giardia killer,ATXN2 expr inh,HepG2 tox
Nc1ncnc2c1c(-c1cnc3[nH]ccc3c1)nn2C1CCCC1,nt,nt,nt,nt,19µM,nt
COc1cccc(Nc2nc(C(N)COCc3ccccc3)cs2)n1 (stereo not drawn),i,?,nt,nt,i,11µM
Cc1c(CN2CCC(C(=O)Nc3cccc(-c4cccc(Cl)c4)c3)CC2)cnn1C,?,?,i,i,nt,i
CC1=[N+](C)c2ccc3ccccc3c2C1(C)C,i,6.3µM,2.2µM,i,?,i
CCN(CC)c1ccc(C(=C2C=CC(=[N+](CC)CC)C=C2)c2cc(S(=O)(=O)O)ccc2S(=O)(=O)[O-])cc1,?,nt,nt,nt,11.2µM,nt
Cc1ccc(-n2nnc(-c3nccn3C)n2)cc1,i,i,3.16µM,?,?,i
COc1ccc(-c2ccc(NC(=O)c3ccco3)cc2)nn1,i,i,i,-93.1,?,5.01µM
CN1CCN(c2nc(-c3ccccc3)c3cc(Cl)ccc3n2)CC1,i,i,i,i,i,i
CCn1c(C)nnc1SCC(=O)Nc1ccc(OC)cc1,i,i,nt,nt,nt,6.3µM
Cc1ncc2c(c1CNC(=O)c1ccc3c(c1)OCO3)CCN(C(=O)C1Cc3ccccc3O1)C2 (stereo not drawn),i,nt,nt,nt,nt,nt
CCNC(=O)CCCC=CC[C@@H]1[C@H](C=CC(O)CCc2ccccc2)[C@@H](O)C[C@@H]1O (stereo partly drawn),nt,nt,nt,nt,i,nt
Cc1cc(C)cc(NC(=O)C2CCN(C(=O)c3cnn(-c4ccccc4)c3-n3cccc3)CC2)c1,?,?,nt,nt,?,i
